Screening results deposited in PubChem BioAssay by National Center for Advancing Translational Sciences (NCATS).
Prx2 Sm inh – blocks S. mansoni peroxiredoxin 2 enzymatic activity | 65,000 compounds, 0.07% hits | S. mansoni Prx2 activity coupled to TGR/GSH (TGR is thioredoxin glutathione reductase), NADPH fluorescence loss, qHTS | AID 448 | Potency, µM
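Enzyme mix: 100 uM NADPH, 25 nM TGR, 700 uM GSH, 50 nM Prx2 in 100 mM phosphate pH 7.4, 10 mM EDTA, 0.01% Tween-20. 15 min RT with compound; NADPH/GSH added, H2O2 starts reaction; NADPH fluorescence read 8 min.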
AmpC det inh – AmpC beta-lactamase inhibition, detergent assay. AID 584. 71,000 compounds, 0.09% hits. purified AmpC, nitrocefin hydrolysis with detergent. Potency, µM (series often up to 28.7 µM), inactives show top-dose activity change, negative = inhibition. P00811; active = well fitted curve in the direction sought with a large enough effect; inconclusive = small, poorly fitted or top-dose-only effect; note: % is set by controls: 0 for no effect and ±100 for the full control effect
Target sequence (P00811 whole entry, looked up): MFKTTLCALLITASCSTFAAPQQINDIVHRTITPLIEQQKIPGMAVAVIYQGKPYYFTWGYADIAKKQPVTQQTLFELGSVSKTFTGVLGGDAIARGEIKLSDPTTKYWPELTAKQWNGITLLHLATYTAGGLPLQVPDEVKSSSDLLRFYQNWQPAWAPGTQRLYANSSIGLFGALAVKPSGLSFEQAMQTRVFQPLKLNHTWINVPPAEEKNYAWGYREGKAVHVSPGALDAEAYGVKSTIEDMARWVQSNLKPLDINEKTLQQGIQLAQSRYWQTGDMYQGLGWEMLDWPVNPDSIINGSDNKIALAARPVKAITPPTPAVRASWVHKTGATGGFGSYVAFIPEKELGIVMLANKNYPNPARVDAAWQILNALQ
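E. coli AmpC (5.3 nM) in 20 mM phosphate pH 7.0 with 0.01% Triton X-100, preincubated 15 min RT with compound; nitrocefin (2 uL of 800 uM stock) hydrolysis followed by 480 nm absorbance every 20 s over 4 min.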
AmpC inh no det – inhibitors of E. coli AmpC beta-lactamase without detergent; Potency, µM (series often up to 28.7 µM), for the others: at the highest dose activity change, negative = inhibition; AmpC nitrocefin hydrolysis, absorbance 480 nm, no detergent; P00811; 71,000 compounds, 1.8% hits; note: % of control where 0% means no effect
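AmpC, 20 mM phosphate pH 7.0; 15 min cpd preinc, RT; start with nitrocefin (800 uM stock); A480 kinetic read, 20 s intervals, 4 min. No-enzyme wells = negative control.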
Anthrax LT inh – blocks cellular internalization of anthrax lethal toxin | Cells, anthrax lethal toxin internalization, FRET ratio (460/530) | Potency, µM (titrated, usually from 40 µM), inactives show at the highest dose activity change, negative = inhibition, actives largely listed as inhibitors | 70,000 compounds, 0.67% hits | AID 912; note: % is set by controls: 0 for no effect and ±100 for the full control effect; nearly all actives have a fitted effect of over 50% in size
* hit, by the source's call; ? = inconclusive; · = no result given; [ ] = dose if it differs, or a comment. Shown are actives, neighbours in structure and some others; about 2.4% of the full set was active somewhere. Unless noted, calls come from the whole dose curve. Potency is the fitted concentration of half-maximal effect.

SMILES	Prx2 Sm inh	AmpC det inh	AmpC inh no det	Anthrax LT inh
Cc1noc(C)c1-c1cncnc1N1CCN(C)CC1	>57	8.1%	-7.0%	-5.0%
Cn1c(C(=O)NCCN2CCc3ccccc3C2)cc2c(=O)n(C)c3ccccc3c21	>57	7.4%	102.0%	7.94µM*
COC(=O)NC(/C(C(=O)OC)=C(\C)NCc1ccccc1)c1ccc(Cl)cc1 (configuration not stated)	·	·	·	-9.8%[8 µM]
CCCCn1nnc(NC(=O)COc2cc(C)ccc2C(C)C)n1	>57	-3.4%	25.6%	10µM*
CCCC[C@@H]1C[C@H]1C(NP(=O)(c1ccccc1)c1ccccc1)c1ccc(Cl)cc1 (some centres not stated)	>57	-5.5%	21.2%	-21.7%
Cc1ccc(-c2nc(NC(=O)CSc3nnc(C)s3)ns2)cc1	>57	10.9%	3.98µM*[single pt active]	-12.4%
CCCCn1c2c(c3ccccc31)CCc1nonc1-2	>57	25.8%	3.98µM*[single pt active]	?
O=C(Oc1ccccc1)N1CCC2(CC1)CCN(c1ccncc1)CC2	>57	-1.9%	21.9%	-7.2%
COCCCNC(=O)CCCn1c(=O)[nH]c2ccccc2c1=O	>57	-3.5%	-8.9%	-9.5%
NC(N)=Nc1ccc2[nH]c3c(c2c1)C[C@]1(O)[C@@H]2Cc4ccc(O)c5c4[C@]1(CCN2CC1CC1)[C@H]3O5	>57	-2.8%	-4.1%	3.3%
CC[C@H]1CN2CCc3cc(OC)c(OC)cc3[C@H]2C[C@@H]1C[C@H]1NCCc2c1[nH]c1ccc(O)cc21	>57	-4.3%[5.75 µM]	13.2%[5.75 µM]	?
CC(C)(C)C(=O)COC(=O)c1cccc(NC(=O)c2ccco2)c1	>57	-5.8%	10.2%	-9.8%
COc1cccc(C2CC(c3ccc(F)cc3)Nc3nc(N)nn32)c1 (configuration not stated)	>57	10.6%	2.51µM*[single pt active]	-0.8%
COc1ccc(NC(=O)CC2Oc3ccccc3NC2=O)cc1 (configuration not stated)	>57	9.0%	3.98µM*[single pt active]	-4.8%
CCOC(=O)c1ccc2ncc(C(=O)OCC)c(NCCN(C)C)c2c1	>57	13.6%	3.16µM*[single pt active]	1.5%
COc1ccc(C)cc1C(=O)CCC(=O)Nc1ccccc1N1CCOCC1	>57	-2.8%	53.9%	15.8µM*
CC[C@@H]1CN2CCc3cc(OC)c(OC)cc3[C@H]2C[C@@H]1C[C@H]1NCCc2cc(OC)c(OC)cc21	>57	·	·	0.02µM*
CCOC(=O)C1CCCN(C(=O)Cn2nc(Cc3cccnc3)c3ccccc3c2=O)C1 (configuration not stated)	>57	12.1%	3.16µM*[single pt active]	2.0%
O=c1c(O)c(-c2ccc(O)cc2)oc2cc(O)ccc12	>57	2.1%	?	?
O=C1C2CC=CCC2C(=O)N1CC1CCCO1 (configuration not stated)	>57	-1.6%	-10.6%	-12.5%
O=c1c2ccccc2nc(SCc2nnc(-c3ccccc3Br)o2)n1-c1ccccc1	>57	-1.9%	20µM*	14.8%
O=C(O)c1ccc(C2SCC(=O)N2Cc2ccccc2)cc1 (configuration not stated)	>57	4.9%	-7.5%	-15.6%
CCNc1ncc2nc(-c3cc(F)cc(F)c3)c(=O)n(C3CC3)c2n1	>57	-2.6%	6.6%	?
COCCn1c(=O)c(CCc2ccccc2)nc2cnc(OCc3ccccc3)nc21	>57	-4.6%	47.2%	?
O=C(Cn1c(=O)oc2cc(S(=O)(=O)N3CCCC3)ccc21)NCc1ccccn1	>57	11.9%	3.98µM*[single pt active]	-4.4%
SMILES	Prx2 Sm inh	AmpC det inh	AmpC inh no det	Anthrax LT inh
C=C(CO)[C@H]1Cc2c(ccc3c(=O)c4c(oc23)COc2cc(OC)c(OC)cc2-4)O1	>57	3.1%	98.8%	-15.2%
CCN(CCCNC(=O)C1CCCN(S(=O)(=O)c2cnc[nH]2)C1)c1ccccc1 (configuration not stated)	>57	7.3%	3.98µM*[single pt active]	-7.4%
O=C1c2ccccc2C(Nc2ccc(S(=O)(=O)N3CCOCC3)cc2)N1c1cccnc1 (configuration not stated)	>57	10.3%	3.98µM*[single pt active]	?
O=C(NCc1ccco1)c1ccc(CS(=O)(=O)c2cccc(C(F)(F)F)c2)o1	>57	-0.7%	26.0%	11.2%
COC(=O)[C@@H]1C[C@H]1[C@@H](NC(=O)OCc1ccccc1)c1ccccc1	>57	-1.7%	21.3%	8.8%
Cc1cc(C(=O)CSc2nnnn2-c2ccc(O)cc2)c(C)n1Cc1ccc2c(c1)OCO2	>57	-4.5%	12.6µM*	?
Cn1cccc1Cc1nnc(SCC(N)=O)n1-c1ccc(F)cc1	>57	10.3%	3.98µM*[single pt active]	7.7%
O=C(c1ccc(CSCc2ccccc2F)o1)N1CCN(c2ccc(N3CCOCC3)nn2)CC1	>57	10.8%	162.2%	7.94µM*
O=C1Nc2ccccc2C(O)(C(=O)NCc2ccco2)N1c1ccc(Cl)c(Cl)c1 (configuration not stated)	>57	-2.6%	-6.1%	7.94µM*
O=C(CSc1nnc(-c2ccc(Cl)cc2)o1)N1CCN(c2ccccc2)CC1	>57	-3.4%	10µM*[single pt active]	0.4%
CCn1cc(C(=O)O)c(=O)c2cc(S(=O)(=O)N(C)C)ccc21	>57	9.2%	-0.2%	-9.2%
CCCN(c1ccc(C(C)C)cc1)S(=O)(=O)c1c(C)noc1C	>57	-4.4%	15.3%	-20.3%
Cn1c(C(=O)N2CCN(c3ccccc3F)CC2)cc2c(=O)n(C)c3ccccc3c21	>57	13.4%	3.98µM*[single pt active]	-3.5%
CCCC/C=C/C(NC(=O)c1ccccc1)c1ccccc1 (configuration not stated)	>57	-2.1%	-12.7%	?
Cc1ccc(C(C)C)n1C(=O)OC(C)(C)C	·	·	·	0.3%[8 µM]
O=C(Cn1ncc2c(=O)oc3ccccc3c21)N1CCN(C(=O)c2ccco2)CC1	?	-1.8%	4.7%	-4.2%
CCCC[C@@H]1C[C@H]1C(NC(=O)c1ccccc1)c1ccccc1 (some centres not stated)	>57	-2.1%	-19.8%	2.4%
COc1cccc(C2c3c(oc4ccccc4c3=O)C(=O)N2CCCN2CCOCC2)c1 (configuration not stated)	>57	12.2%	3.98µM*[single pt active]	0.6%
O=C(Cn1cnc2sc(-c3ccccc3)cc2c1=O)NCc1ccco1	>57	18.4%	5.01µM*	-25.5%
Cc1nnc(N2C(=O)C(O)=C(C(=O)c3ccco3)C2c2ccc(F)cc2)s1 (configuration not stated)	>57	11.7%	3.98µM*[single pt active]	-5.0%
COc1cc(OC)c2c(c1Cl)O[C@@]1(C2=O)[C@H](C)CC(=O)C[C@@H]1OC	>57	4.0%[12.8 µM]	24.8%[12.8 µM]	-8.5%[3.58 µM]
O=C1c2ccccc2C(Nc2ccc(F)c(Cl)c2)N1c1ccccn1 (configuration not stated)	>57	13.1%	3.98µM*[single pt active]	-16.8%
CNC(=O)c1ccc2snnc2c1	>57	9.6%	3.98µM*[single pt active]	2.6%
CCCCOC(=O)Nc1ccc(S(=O)(=O)Nc2cc(C)nc(C)n2)cc1	>57	12.0%	3.16µM*[single pt active]	?
COc1ccc(S(=O)(=O)Cc2ccc(C(=O)NC3CCCC3)o2)cc1	>57	14.9%	3.98µM*[single pt active]	-8.6%
COC(=O)c1cc(-c2ccc(Br)cc2)on1	>57	11.0%	3.98µM*[single pt active]	-16.3%
NNc1c(C(N)=O)c2c(N)ncnc2n1[C@@H]1O[C@H](CO)[C@@H](O)[C@@H]1O	>57	-3.1%[5.75 µM]	-11.5%[5.75 µM]	-11.2%[8 µM]
